The structures appear in SMILES notation. Results filed as inconclusive are left out. Active and inactive are the calls of the source. The calls were made as follows, unless noted: active = hit-call score of the fitted dose curve at least 0.9, where 1 is the maximum; inconclusive = response in the unintended direction; inactive = score below 0.9.

For test [1], the target named is Retinoic acid receptor RXR-alpha (Homo sapiens) (UniProt P19793). Description: TOX21_TR_RXR_BLA_Agonist_Followup_ratio: Tox21 Thyroid Hormone Receptor beta Retinoid X Receptor alpha (RXRa) Agonism Beta-lactamase (BLA) Follow-Up Assay, Ratio (AID 2283968). Summed up: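 Agonism is scored as an increase in the 460:530 nm beta-lactamase substrate ratio over DMSO in RXRa-UAS-bla HEK293T cells exposed for 16 h to 11 compound concentrations.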

The nature of test [2]: TOX21_TR_RXR_BLA_Agonist_Followup_viability: Viability Assessment in the Tox21 Thyroid Hormone Receptor beta Retinoid X Receptor alpha (RXRa) Agonism Beta-lactamase (BLA) Follow-Up Assay (AID 2283970). A digest of the protocol: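 Luminescent ATP read (CellTiter-Glo) after 16h exposure of RXRa-UAS-bla HEK293T cells at 37C/5% CO2. Activity normalized to DMSO; signal loss scored as reduced viability.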

Test [3] has as its target rat CYP2C11, Cyp2c11 (gene 29277) (UniProt P08683). Description: NVS_ADME_rCYP2C11: NovaScreen (NVS) CYP450-related Enzyme Activity (ADME) Assay for rat CYP2C11 (AID 2283118). A digest of the protocol: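 Screened first at 10 uM in duplicate, hits followed by concentration-response. Recombinant rat enzyme activity monitored by fluorescence 0.33 h post-dosing, normalised to acetonitrile negative control.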

Test [4] deals with rat CYP2C13, Cyp2c13 (gene 171521) (UniProt P20814). Kind of test: NVS_ADME_rCYP2C13: NovaScreen (NVS) CYP450-related Enzyme Activity (ADME) Assay for rat CYP2C13 (AID 2283121). Summed up: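 Inhibition is read as decreased fluorescent product formation, referenced to acetonitrile vehicle. Cell-free recombinant rat Cyp2c13 reaction ran 0.75 hour; compounds first at 10 uM in duplicate, then concentration series for actives.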

A short description of test [5]: CEETOX_H295R_11DCORT_noMTC: CeeTox H295R High-throughput Steroidogenesis Assay for 11-Deoxycortisol (11DCORT), maximum tolerated concentration (MTC) filtered results only (AID 2283911; active = hit-call score of the fitted dose curve at least 0.9, where 1 is the maximum; inactive = score below 0.9). The settings on record: actives raise or lower the signal. Summed up:
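Values carry no filtering for maximum tolerated concentration: medium from forskolin-primed (10 uM, 48 h) H295R cells after 48 h chemical exposure (0.1% DMSO) was MTBE-extracted, and 11-deoxycortisol quantified by reverse-phase HPLC-MS/MS. Fitting was bidirectional against DMSO.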

A short description of test [6]: CEETOX_H295R_OHPREG_noMTC: CeeTox H295R High-throughput Steroidogenesis Assay for OH-Pregnenolone (OHPREG), maximum tolerated concentration (MTC) filtered results only (AID 2283912; active = hit-call score of the fitted dose curve at least 0.9, where 1 is the maximum; inactive = score below 0.9). The settings on record: actives raise or lower the signal. Summed up:
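H295R; 10 uM forskolin 48 h pre-stim; test cpd in DMSO (0.1% final) 48 h; media MTBE-extracted, HPLC-MS/MS for OH-pregnenolone; bidirectional fit vs DMSO; no MTC (MTT) filtering.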

Test [7] is described as follows: CEETOX_H295R_OHPROG_noMTC: CeeTox H295R High-throughput Steroidogenesis Assay for OH-Progesterone (OHPROG), maximum tolerated concentration (MTC) filtered results only (AID 2283914; active = hit-call score of the fitted dose curve at least 0.9, where 1 is the maximum; inactive = score below 0.9). Particulars: actives raise or lower the signal. Summed up: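 Medium hormone measured by reverse-phase C18 HPLC with positive electrospray MS/MS after MTBE liquid-liquid extraction. Cells had 48 h forskolin (10 uM) prestimulation, then 48 h chemical dosing. Gain or loss of signal fitted relative to DMSO baseline.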

Test [8] can be described thus: CEETOX_H295R_ANDR_noMTC: CeeTox H295R High-throughput Steroidogenesis Assay for Androstenedione (ANDR), maximum tolerated concentration (MTC) filtered results only (AID 2283915; active = hit-call score of the fitted dose curve at least 0.9, where 1 is the maximum; inactive = score below 0.9). Particulars: actives raise or lower the signal. A digest of the protocol: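 Androstenedione secreted into medium was measured by LC-MS/MS after MTBE extraction. Human adrenal H295R cells received 10 uM forskolin for 48 h before 48 h chemical exposure (0.1% DMSO). Gain or loss fitted against DMSO, including concentrations above the MTT-derived MTC.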

The nature of test [9]: CEETOX_H295R_CORTISOL_noMTC: CeeTox H295R High-throughput Steroidogenesis Assay for Cortisol, maximum tolerated concentration (MTC) filtered results only (AID 2283916; active = hit-call score of the fitted dose curve at least 0.9, where 1 is the maximum; inactive = score below 0.9). The settings on record: actives raise or lower the signal. A digest of the protocol: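 H295R human adrenal cells prestimulated 48 h with 10 uM forskolin, then exposed 48 h to chemical in 0.1% DMSO; cortisol in medium quantified by HPLC-MS/MS; bidirectional fit vs DMSO baseline, concentrations not MTT-filtered for MTC.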

Test [10] can be described thus: CEETOX_H295R_CORTIC_noMTC: CeeTox H295R High-throughput Steroidogenesis Assay for Corticosterone (CORTIC), maximum tolerated concentration (MTC) filtered results only (AID 2283917; active = hit-call score of the fitted dose curve at least 0.9, where 1 is the maximum; inactive = score below 0.9). Particulars: actives raise or lower the signal. Summed up: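 Corticosterone secreted into the medium was measured by reverse-phase C18 HPLC with tandem MS after MTBE extraction. Cells (H295R) had 48 h forskolin (10 uM) stimulation before 48 h chemical exposure; gain or loss of signal was fitted relative to DMSO.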

Test [11] is described as follows: CEETOX_H295R_DOC_noMTC: CeeTox H295R High-throughput Steroidogenesis Assay for DOC, maximum tolerated concentration (MTC) filtered results only (AID 2283918; active = hit-call score of the fitted dose curve at least 0.9, where 1 is the maximum; inactive = score below 0.9). The settings on record: actives raise or lower the signal. Summed up:
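H295R cells prestimulated 48 h with 10 uM forskolin, then exposed 48 h to chemical in 0.1% DMSO. 11-Deoxycorticosterone in medium measured by MTBE extraction and HPLC-MS/MS; bidirectional fit vs DMSO, no MTC filter.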

Test [12] in a line: CEETOX_H295R_PROG_noMTC: CeeTox H295R High-throughput Steroidogenesis Assay for Progesterone (PROG), maximum tolerated concentration (MTC) filtered results only (AID 2283920; active = hit-call score of the fitted dose curve at least 0.9, where 1 is the maximum; inactive = score below 0.9). The settings on record: actives raise or lower the signal. Summed up: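 Readout: medium progesterone by MTBE extraction, reverse-phase C18 HPLC, ESI-positive MS/MS. Human H295R cells, 10 uM forskolin pretreatment 48 h, chemical 48 h in 0.1% DMSO. Gain or loss fitted against DMSO baseline.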

Test [13] in a line: CEETOX_H295R_TESTO_noMTC: CeeTox H295R High-throughput Steroidogenesis Assay for Testosterone (TESTO), maximum tolerated concentration (MTC) filtered results only (AID 2283924; active = hit-call score of the fitted dose curve at least 0.9, where 1 is the maximum; inactive = score below 0.9). The settings on record: actives raise or lower the signal. Summed up:
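Medium testosterone, measured by HPLC-MS/MS after liquid-liquid extraction, was fitted in both directions relative to DMSO without MTC filtering. Adrenal H295R cells received 48 h chemical exposure (0.1% DMSO final) after 48 h forskolin (10 uM) prestimulation; viability by MTT.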

Test [14] has as its target human CYP2C9, CYP2C9 (gene 1559) (UniProt P11712). Kind of test: NVS_ADME_hCYP2C9: NovaScreen (NVS) CYP450-related Enzyme Activity (ADME) Assay for human CYP2C9 (AID 2283108). Summed up:
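Recombinant human CYP2C9 expressed in SF9 cells, fluorogenic substrate, fluorescence read 0.75 h after dosing. Chemicals first run in duplicate at 10 uM, with actives followed in concentration series; loss of signal versus acetonitrile baseline.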

In test [15] the target is zebrafish Estrogen Receptor (ESR1), esr1 (gene 259252) (UniProt P57717). Description: ATG_zfER1_XSP1: Attagene TRANS-FACTORIAL Multi-Species (XSP1) HepG2 Assay for zebrafish Estrogen Receptor (ESR1) (AID 2283772). A digest of the protocol:
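Trans-activation readout: transfected zebrafish ER-Gal4 drives a UAS reporter in human HepG2 liver cells. After 24 h compound exposure (medium containing 3 nM 6-alpha-fluorotestosterone), induced reporter transcripts were quantified by RT-PCR with capillary electrophoresis, relative to DMSO.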

The subject of test [16] is zebrafish Estrogen Receptor (ESR2B), gene 317733. Description: ATG_zfER2b_XSP1: Attagene TRANS-FACTORIAL Multi-Species (XSP1) HepG2 Assay for zebrafish Estrogen Receptor (ESR2B) (AID 2283773). Summed up:
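Multiplexed TRANS format in transfected HepG2 liver cells, chimeric NR-Gal4 from zebrafish ESR2B. 24 h dosing; medium contains 3 nM 6-alpha-fluorotestosterone. mRNA induction by RT-PCR/CE, positive direction vs DMSO.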

Test [17] concerns frog Estrogen Receptor (ESR1), gene 398734. Kind of test: ATG_frER1_XSP1: Attagene TRANS-FACTORIAL Multi-Species (XSP1) HepG2 Assay for frog Estrogen Receptor (ESR1) (AID 2283777). Summed up: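 Transient MRTU transfection, HepG2 (human liver); 24 h dosing, 3 nM 6α-fluorotestosterone co-added; RNA → RT-PCR → 6-FAM labeling → CE; upward activity vs DMSO.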
Test [18] concerns the target Peroxisome proliferator-activated receptor gamma (Homo sapiens) (UniProt P37231). Description: ATG_hPPARg_XSP1: Attagene TRANS-FACTORIAL Multi-Species (XSP1) HepG2 Assay for human Peroxisome Proliferator-activated Receptor gamma (PPARg) (AID 2283800). A digest of the protocol: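 Reporter mRNA induction, measured by RT-PCR with capillary electrophoresis 24 h after dosing, scored as gain over DMSO. Transfected HepG2 cells express exogenous NR-Gal4 chimeras driving GAL4-UAS reporters; medium includes 3 nM 6-alpha-fluorotestosterone.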

Test [19] deals with mouse Peroxisome Proliferator-activated Receptor gamma (PPARg), Pparg (gene 19016) (UniProt P37238). Kind of test: ATG_mPPARg_XSP1: Attagene TRANS-FACTORIAL Multi-Species (XSP1) HepG2 Assay for mouse Peroxisome Proliferator-activated Receptor gamma (PPARg) (AID 2283802). A digest of the protocol: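 Readout is reporter mRNA induction, measured by RT-PCR with 6-FAM labelling, HpaI digestion and capillary electrophoresis, 24 h post-dose relative to DMSO. Transient multi-reporter transfection of human HepG2 with mouse PPARg–GAL4 fusion; 3 nM 6-alpha-fluorotestosterone included.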

The target of test [20] is frog Thyroid hormone Receptor alpha (TRa), thra-a (gene 397942) (UniProt P15204). Kind of test: ATG_frTRa_XSP1: Attagene TRANS-FACTORIAL Multi-Species (XSP1) HepG2 Assay for frog Thyroid hormone Receptor alpha (TRa) (AID 2283804). A digest of the protocol:
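Reporter transcript induction, measured by RT-PCR with 6-FAM labelling and capillary electrophoresis, 24 hr after dosing transiently transfected HepG2 cells expressing a frog TRa-GAL4 fusion; medium contained 3 nM 6-alpha-fluorotestosterone; increase over DMSO scored.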

Sequence of rat CYP2C11, Cyp2c11 (gene 29277) (P08683 whole entry, looked up): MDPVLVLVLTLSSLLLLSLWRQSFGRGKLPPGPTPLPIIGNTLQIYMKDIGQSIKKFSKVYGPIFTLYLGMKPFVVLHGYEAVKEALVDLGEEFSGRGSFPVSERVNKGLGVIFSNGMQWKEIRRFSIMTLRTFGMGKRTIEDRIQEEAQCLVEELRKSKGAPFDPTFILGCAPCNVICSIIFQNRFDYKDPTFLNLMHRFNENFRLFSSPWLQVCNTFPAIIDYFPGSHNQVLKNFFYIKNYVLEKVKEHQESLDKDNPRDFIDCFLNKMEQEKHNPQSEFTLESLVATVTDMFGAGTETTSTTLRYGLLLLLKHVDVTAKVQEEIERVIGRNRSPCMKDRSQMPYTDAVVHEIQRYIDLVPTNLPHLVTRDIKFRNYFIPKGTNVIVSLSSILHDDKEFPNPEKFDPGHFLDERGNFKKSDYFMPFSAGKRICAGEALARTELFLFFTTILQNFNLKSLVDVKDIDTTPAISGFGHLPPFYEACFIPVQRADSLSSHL
Sequence of mouse Peroxisome Proliferator-activated Receptor gamma (PPARg), Pparg (gene 19016) (P37238 whole entry, looked up, the tested form may be a part): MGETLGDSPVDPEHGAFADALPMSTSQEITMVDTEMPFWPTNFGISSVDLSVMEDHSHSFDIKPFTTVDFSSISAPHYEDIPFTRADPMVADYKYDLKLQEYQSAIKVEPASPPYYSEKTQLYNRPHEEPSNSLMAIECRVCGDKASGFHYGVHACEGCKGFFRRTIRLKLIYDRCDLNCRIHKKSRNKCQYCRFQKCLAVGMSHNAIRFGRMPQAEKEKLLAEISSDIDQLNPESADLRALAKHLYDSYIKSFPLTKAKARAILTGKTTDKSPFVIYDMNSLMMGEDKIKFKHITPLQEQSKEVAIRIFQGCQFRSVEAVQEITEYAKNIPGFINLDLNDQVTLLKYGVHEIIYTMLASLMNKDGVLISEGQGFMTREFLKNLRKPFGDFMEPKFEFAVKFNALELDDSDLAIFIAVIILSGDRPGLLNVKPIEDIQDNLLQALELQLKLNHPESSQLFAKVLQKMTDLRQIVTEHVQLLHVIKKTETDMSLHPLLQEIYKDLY
Sequence of frog Thyroid hormone Receptor alpha (TRa), thra-a (gene 397942) (P15204 whole entry, looked up, the tested form may be a part): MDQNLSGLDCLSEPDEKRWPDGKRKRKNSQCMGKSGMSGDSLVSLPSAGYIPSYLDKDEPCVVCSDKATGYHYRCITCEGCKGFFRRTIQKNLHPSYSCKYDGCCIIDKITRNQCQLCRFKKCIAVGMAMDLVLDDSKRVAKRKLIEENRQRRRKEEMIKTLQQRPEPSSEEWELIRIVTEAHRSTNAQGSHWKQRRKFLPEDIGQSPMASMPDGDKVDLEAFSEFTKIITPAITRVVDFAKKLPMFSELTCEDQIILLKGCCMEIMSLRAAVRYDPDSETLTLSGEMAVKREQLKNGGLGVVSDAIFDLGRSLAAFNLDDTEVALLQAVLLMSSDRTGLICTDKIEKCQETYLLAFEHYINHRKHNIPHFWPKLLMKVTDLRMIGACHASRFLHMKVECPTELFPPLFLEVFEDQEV
Sequence of rat CYP2C13, Cyp2c13 (gene 171521) (P20814 whole entry, looked up): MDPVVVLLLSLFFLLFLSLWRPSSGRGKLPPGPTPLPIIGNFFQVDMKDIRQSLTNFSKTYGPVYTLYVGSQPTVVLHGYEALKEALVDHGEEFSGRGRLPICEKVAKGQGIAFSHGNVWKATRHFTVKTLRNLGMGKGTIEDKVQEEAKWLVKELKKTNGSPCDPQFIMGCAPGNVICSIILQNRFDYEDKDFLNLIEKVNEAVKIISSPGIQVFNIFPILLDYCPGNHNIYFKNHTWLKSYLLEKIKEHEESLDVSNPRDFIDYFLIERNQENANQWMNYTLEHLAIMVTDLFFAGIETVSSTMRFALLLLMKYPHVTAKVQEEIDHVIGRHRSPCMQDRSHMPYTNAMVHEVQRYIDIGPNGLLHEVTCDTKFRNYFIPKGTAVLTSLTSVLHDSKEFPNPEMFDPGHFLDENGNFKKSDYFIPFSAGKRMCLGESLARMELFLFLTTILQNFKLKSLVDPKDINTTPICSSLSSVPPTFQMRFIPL
Sequence of Peroxisome proliferator-activated receptor gamma (Homo sapiens) (P37231 whole entry, looked up, the tested form may be a part): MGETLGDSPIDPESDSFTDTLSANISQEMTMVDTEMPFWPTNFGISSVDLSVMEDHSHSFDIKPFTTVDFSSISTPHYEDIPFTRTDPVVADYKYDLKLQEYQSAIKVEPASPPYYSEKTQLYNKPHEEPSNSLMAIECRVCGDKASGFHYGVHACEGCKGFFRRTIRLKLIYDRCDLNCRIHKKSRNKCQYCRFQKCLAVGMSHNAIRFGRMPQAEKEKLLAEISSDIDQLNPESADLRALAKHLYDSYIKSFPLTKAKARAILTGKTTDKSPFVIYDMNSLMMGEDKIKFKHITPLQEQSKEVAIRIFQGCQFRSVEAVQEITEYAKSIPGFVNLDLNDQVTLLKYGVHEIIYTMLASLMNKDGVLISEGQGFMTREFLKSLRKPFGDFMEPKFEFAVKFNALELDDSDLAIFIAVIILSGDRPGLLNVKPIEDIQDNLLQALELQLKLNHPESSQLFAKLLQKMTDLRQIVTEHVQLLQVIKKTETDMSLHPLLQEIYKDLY
Sequence of zebrafish Estrogen Receptor (ESR1), esr1 (gene 259252) (P57717 whole entry, looked up, the tested form may be a part): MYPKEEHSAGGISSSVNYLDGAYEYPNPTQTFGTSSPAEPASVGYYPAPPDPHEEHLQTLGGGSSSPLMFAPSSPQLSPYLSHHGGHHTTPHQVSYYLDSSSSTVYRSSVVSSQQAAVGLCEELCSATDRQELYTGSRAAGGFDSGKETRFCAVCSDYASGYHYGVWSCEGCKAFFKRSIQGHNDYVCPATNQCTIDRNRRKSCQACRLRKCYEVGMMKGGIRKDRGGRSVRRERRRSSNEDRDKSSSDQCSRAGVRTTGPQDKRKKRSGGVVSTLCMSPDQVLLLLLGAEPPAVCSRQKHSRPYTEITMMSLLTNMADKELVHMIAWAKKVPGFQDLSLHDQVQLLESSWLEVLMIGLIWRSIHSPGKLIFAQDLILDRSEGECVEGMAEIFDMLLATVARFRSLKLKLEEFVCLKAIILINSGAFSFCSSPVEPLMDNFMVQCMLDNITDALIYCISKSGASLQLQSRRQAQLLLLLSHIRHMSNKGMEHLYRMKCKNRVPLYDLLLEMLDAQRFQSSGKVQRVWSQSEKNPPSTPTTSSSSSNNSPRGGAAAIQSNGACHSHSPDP
Sequence of human CYP2C9, CYP2C9 (gene 1559) (P11712 whole entry, looked up): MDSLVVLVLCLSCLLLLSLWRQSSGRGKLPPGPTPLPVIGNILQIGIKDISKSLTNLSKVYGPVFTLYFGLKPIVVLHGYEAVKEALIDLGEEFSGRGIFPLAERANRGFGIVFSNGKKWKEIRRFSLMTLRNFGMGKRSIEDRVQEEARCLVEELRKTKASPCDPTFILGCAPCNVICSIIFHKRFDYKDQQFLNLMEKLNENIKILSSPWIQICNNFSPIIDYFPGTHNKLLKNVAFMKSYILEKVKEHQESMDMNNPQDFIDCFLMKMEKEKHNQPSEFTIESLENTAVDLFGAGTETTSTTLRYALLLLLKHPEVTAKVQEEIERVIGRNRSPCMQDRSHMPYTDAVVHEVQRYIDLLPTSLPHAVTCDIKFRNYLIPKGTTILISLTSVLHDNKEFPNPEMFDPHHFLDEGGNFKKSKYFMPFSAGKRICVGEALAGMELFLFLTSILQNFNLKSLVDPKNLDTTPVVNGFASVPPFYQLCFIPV
Sequence of Retinoic acid receptor RXR-alpha (Homo sapiens) (P19793 whole entry, looked up): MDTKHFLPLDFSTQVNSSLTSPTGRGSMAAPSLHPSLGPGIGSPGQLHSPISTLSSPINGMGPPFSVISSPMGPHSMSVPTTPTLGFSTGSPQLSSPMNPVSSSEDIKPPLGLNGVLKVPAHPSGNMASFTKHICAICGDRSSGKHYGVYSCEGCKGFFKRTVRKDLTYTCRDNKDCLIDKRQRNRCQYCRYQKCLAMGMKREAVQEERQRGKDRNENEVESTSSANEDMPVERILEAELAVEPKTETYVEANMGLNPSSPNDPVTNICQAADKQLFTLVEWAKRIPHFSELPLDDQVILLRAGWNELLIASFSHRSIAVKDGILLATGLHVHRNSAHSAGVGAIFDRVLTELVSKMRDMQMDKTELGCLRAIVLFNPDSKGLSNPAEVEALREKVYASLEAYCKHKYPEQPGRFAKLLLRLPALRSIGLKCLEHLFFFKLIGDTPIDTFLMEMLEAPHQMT

Consider `CC(C)CCCCCCCOC(=O)c1ccccc1C(=O)OCCCCCCCC(C)C`, for which the outcome in [1] and in test [2] was inactive.
For the molecule `O=CNC(N1CCN(C(NC=O)C(Cl)(Cl)Cl)CC1)C(Cl)(Cl)Cl` (stereo not given), the AC50 – broadly, the midpoint of the concentration-response curve, whichever way the signal moves – in [3] is 5.16 µM (active). Further, the result in test [4] was inactive.
For the molecule `C[C@]12CC[C@H](O)C[C@H]1CC[C@@H]1[C@@H]2C[C@@H](O)[C@]2(C)[C@@H](C3=CC(=O)OC3)CC[C@]12O`, the AC50 in test [5] was 5.79 µM (active); in test [6], 1.28 µM (active); in [7], 5.47 µM (active); in test [8], 5.44 µM (active); in [9] it was 4.34 µM (active); in test [10] it was 3.91 µM (active). The AC50 in test [11] is 10.8 µM (active); in test [12], 10.7 µM (active); in test [13], 4.25 µM (active).
Turning to `CC(C)(c1cc(Cl)c(O)c(Cl)c1)c1cc(Cl)c(O)c(Cl)c1`, the AC50 in test [14] was 2.29 µM (active); in test [16], 9.75 µM (active); in [18] it was 2.73 µM (active); in [19] it was 2.92 µM (active). For the same molecule, the result in [15], in test [17] and in test [20] was inactive.

The values above are taken from PubChem BioAssay (EPA / NIEHS).
